# TLR9-MyD88 inh: TLR9-MyD88 interaction inhibition | Q9NR96+Q99836 | CHO BLA complementation TLR9-MyD88, CCF4 FRET ratio | inhibition, % at 4.98 µM | 0.21% of 340,000 active;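 active = inhibition above the mean over all tested compounds plus 3 SD, cut at about 21% in these data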;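 note: 0% = DMSO only wells and 100% = clavulanate BLA inhibitor control wells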
# TLR4-MyD88 BLA: TLR4-MyD88 interaction inhibition in cells. AID 861. O00206+Q99836. inhibition, % at 8.4 µM. 0.18% of 200,000 active. HeLa CL3-4 TLR4/MyD88 BLA complementation, FRET ratio; in the data active = inhibition above about 25%;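 note: 0% = vehicle and 100% = reference inhibitor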
# HSF1 inh: HSF1 inhibition; NIH3T3-HGL HSE-luciferase, MG132-induced, luminescence 8 h; hits give low values; AID 2098; 0.77% of 300,000 active; activity change, negative = inhibition, % at 7.5 µM (by protocol);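 active = more than half of replicate wells show activity change below -50%, luminescence cut by over half; inconclusive = some wells, but at most half, below -50%; inactive = no replicate well below -50%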;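 note: luciferase reports HSF-1 transcriptional activity via heat shock element; 0% = median of DMSO wells and -100% = zero luminescence signal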
# HSF1 activator: increases HSF-1 driven luciferase reporter signal; NIH3T3-HGL HSF-1 luciferase reporter, MG132, 8 h; 100% = twice DMSO control signal; activation, % at 9 µM; 1.7% of 300,000 active; AID 504408;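 active = mean replicate activation of at least 50% with a set share of replicates each reaching 50%; inconclusive = only one of those two conditions met; inactive = mean below 50% and too few replicates reaching it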;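 note: 0% = median of the neutral control wells and 100% = twice that signal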
# NOD2-RIPK2 inh: inhibitors of human NOD2-RIPK2 interaction; O43353; CHO BLA complementation NOD2-RIPK2, CCF4 ratio; inhibition, % at 4.98 µM; 0.38% of 360,000 active; AID 624267; in the data active = inhibition above about 21%;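 note: 0% = vehicle only and 100% = reference blocker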
# An asterisk follows results filed as active; ? = inconclusive; / = not tested or not shown. Compounds with a hit are over-represented: about 2.4% of the library has one in this group of screens.
SMILES,TLR9-MyD88 inh,TLR4-MyD88 BLA,HSF1 inh,HSF1 activator,NOD2-RIPK2 inh
COC(=O)c1c(C)[nH]c(C(=O)/C=C/c2ccccc2F)c1C,-1.2,/,26.9,65.5*,-5.4
O=c1[nH]c2ccccc2nc1/C=C/c1ccccc1,-12.0,-15.1,62.1,98.7*,0.1
CCOC(=O)c1c(NC(=O)CC)sc(C(=O)N2CCCCC2)c1C,6.9,-13.8,/,/,7.0
COc1ccc(-n2cc([N+](=O)[O-])c(=O)c3ccc(Cl)cc32)cc1,0.2,/,-66.0*,-74.6,-7.1
COC(=O)CSC1=C(C#N)C(c2cccc(OC)c2)CC(=O)N1 (stereo not drawn),9.2,3.1,0.0,-5.9,-1.7
Oc1ccc(/C=N/N=C/c2ccc(O)c(O)c2)cc1O,-3.6,/,-4.9,-6.8,7.7
COc1cc(SC)ccc1C(=O)Nc1nccs1,-2.5,-1.7,17.3,56.8*,-1.9
N#Cc1ccc(Nc2nc(-c3ccccc3)c(C(=O)c3ccccc3)s2)cc1,/,/,/,/,-5.1
C/C(=N\Nc1nc(-c2ccccc2)cs1)c1cccs1,-5.3,-2.0,-69.8*,-74.5,-5.7
O=C(Nc1cccnc1)c1ccc(-c2ccccc2)cc1,-2.2,7.2,27.7,65.7*,-7.6
Cc1nc(-c2ccc(C(=O)Nc3cccc(Br)c3)cc2)cs1,-3.1,9.2,14.3,55.9*,8.9
CC(=O)Nc1ccc(S(=O)(=O)N(C)CC(=O)N/N=C/c2ccc(C(=O)O)cc2)cc1,-2.5,/,4.8,28.0,-5.0
COCCn1nnnc1C(c1ccccc1OC)N1CCc2ccccc2C1 (stereo not drawn),-5.9,0.6,50.5,94.9*,6.3
CCC(C)N1C(=O)S/C(=C/c2ccc(N3CCOCC3)cc2C)C1=O (stereo not drawn),4.5,-4.0,-8.5,-2.9,14.3
CCOC(=O)c1c(C)[nH]c(C(=O)Cn2nnc(-c3ccccc3Cl)n2)c1C,3.4,0.8,26.4,61.0*,-1.7
O=C(CN1C(=O)NC2(CCCCC2)C1=O)N1CCN(S(=O)(=O)c2cccc([N+](=O)[O-])c2)CC1,-3.5,/,/,/,4.4
Cc1ccc(C(=O)Nc2ccc(N3CCN(S(C)(=O)=O)CC3)cc2)cc1C,/,7.0,5.9,26.7,-11.1
CN(CC(=O)NCc1ccccc1)S(=O)(=O)c1ccc2c(c1)CCC(=O)N2,1.8,/,-6.4,-14.5,-12.4
CN(Cc1ccccc1)C(=O)CCC1CCN(C(=O)CCC(F)(F)F)CC1,-8.2,/,12.3,37.9,8.9
Cc1ccc(C(=O)Nc2ccc(N3CCN(C)CC3)cc2)cc1C,8.7,/,-51.4*,-56.1,-7.0
O=C(O)c1cccc(COc2ccc3c(c2)CCC3)c1,-5.0,/,-78.8*,-82.1,0.2
COC(=O)c1ccc(NC(=O)CSc2nnc(-c3ccccc3)n2C)cc1,-7.8,-10.9,-67.2*,-75.3,-1.7
COC(=O)c1ccc(NC(=O)CSc2nnc(C)n2-c2ccccc2)cc1,-9.5,0.8,3.0,6.3,-14.6
C=C(C)C1CC=C(C)C(=NNC(=O)c2ccncc2)C1 (stereo not drawn),8.1,/,/,/,7.1
CN(C)C(CNC(=O)c1cccc(S(=O)(=O)NCc2ccccc2)c1)c1ccccc1 (stereo not drawn),-6.9,/,/,/,-9.7
SMILES,TLR9-MyD88 inh,TLR4-MyD88 BLA,HSF1 inh,HSF1 activator,NOD2-RIPK2 inh
O=S(=O)(/C(=C/c1ccc(C(F)(F)F)cc1)c1nc2ccccc2[nH]1)c1ccccc1,1.0,19.9,139.0,180.4*,14.1
Cc1cc(C)n(Cc2ccc(Cl)cc2Cl)c(=O)c1S(=O)(=O)c1ccccc1,-0.2,-2.0,22.9,59.4*,-2.9
Clc1nnc(NC2CCCCC2)c(Cl)c1Cl,-0.8,/,/,/,1.5
CCOC(=O)c1ccc(OS(=O)(=O)c2ccccc2)c(OC)c1,-7.6,8.3,24.9,62.8*,-4.3
CS(=O)(=O)N1CCN(c2nc3ccc(Cl)cc3s2)CC1,1.6,/,9.8,32.9,-0.3
COc1cccc(OC)c1C(=O)NNC(=O)c1cccc(COc2ccc3c(c2)CCC3)c1,-3.4,-13.1,-57.5*,-57.5,-2.2
COC(=O)C=C1CCC2C3CCC4=CC(=O)CCC4(C)C3C(=O)CC12C (stereo not drawn),2.7,/,/,/,-1.1
COc1ccc(CN2CCNC(=O)C2CC(=O)O)cc1OC (stereo not drawn),-8.1,8.7,-2.6,5.0,-4.6
CCCCCN1C=CC(=C2C(=O)c3ccccc3C2=O)C=C1,-3.9,0.3,-81.3*,-84.6,-0.5
Cc1cc(S(=O)(=O)N2CCN=C2c2ccccc2)c(C)cc1Cl,3.4,-14.3,-62.6*,-71.5,-2.7
O=C(Cc1cccs1)NCc1cccc(CNC(=O)Cc2cccs2)c1,-6.0,5.0,11.2,18.7,-2.6
CCOC(=O)CSC1=C(C#N)C(c2ccccc2OC)CC(=O)N1 (stereo not drawn),3.7,4.5,4.7,33.1,-0.9
NNc1nc2c(-c3ccc(Cl)cc3)nnn2c2ccccc12,17.0,14.6,43.1,72.6*,-5.9
CC(C)(C)S(=O)(=O)c1ccccc1C(=O)O,-5.0,4.0,-2.3,-8.1,1.8
NCCCCCc1nnc(SCC(=O)c2ccc(Cl)cc2)o1,2.3,9.1,30.4,58.0*,-2.9
CCOc1ccc(NC(=O)CN(C)C(=O)c2cc3c(s2)CCC3)cc1OCC,-5.9,/,/,/,3.6
O=C1/C(=C\c2ccccc2)SC(=S)N1CCC(=O)N1CCCCC1CCO (stereo not drawn),-7.4,/,6.8,3.7,1.6
Cc1ccc(NC(=O)COC(=O)[C@H](C)N2C(=O)C3CC=CCC3C2=O)cc1S(=O)(=O)N(C)C (stereo partly drawn),4.3,0.5,18.5,67.9*,-7.8
O=c1[nH]c(CCl)nc2cc(-c3ccc(F)cc3)sc12,-4.7,/,17.5,52.6*,0.7
CCn1c(-c2ccccc2O)n[nH]c1=S,4.8,-4.8,12.6,28.2,-25.1
COc1ccc(-n2ncc(C(C)NS(=O)(=O)c3cc(C)sc3C)c2C)cc1 (stereo not drawn),-3.6,/,/,/,-7.8
Cc1cccc(C)c1C(O)c1ncc(-c2ccccc2C(F)(F)F)[nH]1 (stereo not drawn),/,/,/,/,-1.1
COC(=O)N/N=C/c1ccc(OCCSc2ccc(Cl)cc2)c(OC)c1,0.9,-18.1,10.7,10.5,-6.3
O=C(C#Cc1ccccc1)Nc1ccccc1F,-0.8,/,57.6,106.2*,0.4
Cc1csc(=O)n1CC(=O)OCC(=O)NNC(=O)c1ccc(Cl)cc1,-5.2,/,/,/,4.6
CCN(C(=O)C1CCCN(c2ncnc3c2nc2n3CCCCC2)C1)c1cccc(Cl)c1 (stereo not drawn),-9.9,/,-5.2,-4.6,-1.2
c1ccc(CSc2nnc(-c3cccnc3)o2)cc1,2.0,-2.4,10.2,25.0,7.8

# High-throughput results from PubChem BioAssay.
